HT1080-NT tox = qHTS for induction of synthetic lethality in tumor cells producing 2HG: qHTS for the HT-1080-NT fibrosarcoma cell line; Potency, µM (titrated, usually from 46.1 µM), hits mostly cytotoxic; HT-1080-NT fibrosarcoma viability, CellTiter-Glo ATP luminescence, 48 h; 360,000 compounds, 1.6% hits;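 further: NT is the 2HG producing partner of a matched IDH1 knockdown line; nearly all actives have a fitted effect of over 55% in size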
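Toxicity toward the 2HG-producing NT line was scored as %Activity, normalised to DMSO and no-cell wells, from CellTiter-Glo luminescence after 48 hours' treatment.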
TGFb inhibitor = qHTS for Inhibitors of TGF-b; HepG2 CAGA-GFP TGF-b/SMAD3 reporter, GFP fluorescence, 18 h; TGF-beta stimulated, 500 pg/mL final; Potency, µM (top dose mostly 46.1 µM), usual class: inhibitors; 410,000 compounds, 1.2% hits; further: nearly all actives have a fitted effect of over 65% in size
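HEPG2 CAGA-GFP reporter cells (1000/well, DMEM with 1% FBS) received compounds, then recombinant TGF-beta at 500 pg/mL final for 18 hours at 37 degrees C. Per-cell GFP summed per well was normalised to unstimulated and stimulated DMSO controls before curve fitting.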
DT40 TDP1 CPT = qHTS for Inhibitors of human tyrosyl-DNA phosphodiesterase 1 (TDP1): qHTS in cells in presence of CPT. chicken DT40 Tdp1-/-;hTDP1 cells + 20 nM CPT, ATP luminescence, 48 h. Potency, µM (series often up to 46.2 µM), most hits filed as inhibitors. 420,000 compounds, 12% hits; further: nearly all actives have a fitted effect of over 55% in size
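Cell growth measured by CellTiter-Glo luminescence after a minimum 48 h, 37 C compound exposure with 20 nM CPT in Tdp1-knockout DT40 cells stably expressing hTDP1, seeded 400/well; qHTS titration format.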
DT40 TDP1 no CPT = qHTS for Inhibitors of human tyrosyl-DNA phosphodiesterase 1 (TDP1): qHTS in cells in absence of CPT | DT40 Tdp1-/- hTDP1 cells, no CPT, ATP luminescence, 48 h | Potency, µM (highest dose often 46.2 µM), most hits filed as inhibitors | 420,000 compounds, 15% hits | AID 686978, 2013; further: nearly all actives have a fitted effect of over 55% in size
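Camptothecin absent (DMSO only). Human TDP1-complemented DT40 knockout cells, 400 cells/well, 37 °C for minimum 48 hr; ATP measured via CellTiter-Glo, 30 min dark incubation, luminescence.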
HT1080 IDH1KD tx = qHTS for induction of synthetic lethality in tumor cells producing 2HG: qHTS for the HT-1080-IDH1KD cell line | HT-1080 IDH1 knockdown viability, ATP luminescence, 48 h | Potency, µM (top dose mostly 46.1 µM), most hits filed as cytotoxic | 360,000 compounds, 2% hits | AID 686971, 2013
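Using the IDH1-knockdown HT-1080 line run in the same batch and compound series as the NT line, viability after 48 h at 37 °C was determined by CellTiter-Glo luminescence and expressed as % activity.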
HepG2 viability = qHTS for Inhibitors of TGF-b: Cytotox Counterscreen | HepG2 CAGA-GFP viability, ATP luminescence, 18 h | Potency, µM (titrated, usually from 46.1 µM), hits mostly cytotoxic | 410,000 compounds, 0.76% hits | AID 588856, 2011
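HepG2 CAGA-GFP cells (1000/well, DMEM with 1% FBS) received compound, then TGF-beta at 500 pg/mL final, and were incubated 18 hours at 37 degrees C. Viability was read by CellTiter-Glo luminescence. Media-only wells were set as complete cell-killing and DMSO as no toxicity.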
Hits are given with their value; 0 = inactive; ? = inconclusive; - = not tested or not shown; [ ] = another dose, or the depositor's remark. Shown are actives, neighbours in structure and some others; about 17% of the full set was active somewhere. The call rests on the fitted dose curve; in most records, active means well fitted curve in the direction sought with a large enough effect; inconclusive means small, poorly fitted or top-dose-only effect, or another doubt; inactive means no such curve, though single readings can be large; an effect the other way counts as inactive or inconclusive.

SMILES	HT1080-NT tox	TGFb inhibitor	DT40 TDP1 CPT	DT40 TDP1 no CPT	HT1080 IDH1KD tx	HepG2 viability
Cc1cccc(C)c1NC(=O)C(c1ccccc1)n1c(=O)c(-c2ccco2)nc2ccccc21 (stereo not drawn)	0	-	?	?	0	-
COc1ccccc1CN(C(=O)CNC(=O)c1ccco1)C(C(=O)NCC1CCCO1)c1ccc(OC)c(OC)c1 (stereo not drawn)	0	0	0	0	0	0
COc1ccc(-n2c(-c3ccc(Br)cc3)c[n+]3c2CCCCC3)cc1	0	0	1.8µM	1.8µM	?	0
O=C(NCc1ccccc1)c1cc(C2CCCCN2S(=O)(=O)c2ccccc2)on1 (stereo not drawn)	0	0	?	26µM	0	0
CCOC(=O)CNC(=O)N1[C@H](c2cccs2)[C@@H](C)C(=O)[C@@H](C)[C@@H]1c1cccs1	-	0	?	0	-	0
Cc1cc(C)c2nc(NC(=O)c3ccc(OCC4CCCO4)cc3)sc2c1 (stereo not drawn)	0	0	?	21µM	?	0
COC(=O)c1c(NC(=O)c2ccco2)sc(C(=O)Nc2ccc(F)cc2)c1C	0	0	?	23.1µM	0	0
CCN(CC)CCn1c(NCc2cccc(OC)c2)nc2ccccc21	0	0	?	?	0	0
CC(C)Cn1c(/C=N/Nc2nc3ccccc3[nH]2)nc2ccccc21	?	?	3.7µM	3.3µM	?	0
Cc1ccc(C(=O)OCC(=O)NC2CCCC(C)C2C)s1 (stereo not drawn)	0	0	0	?	0	0
Cc1ccc(S(=O)(=O)NCc2cccnc2)cc1C	0	0	0	0	0	0
CN(C(=O)c1ccccc1OC1CCN(S(C)(=O)=O)CC1)C1CCOC1 (stereo not drawn)	0	0	0	0	0	0
CC(=O)Nc1cc(C(C)C)c(O)c(C(C)C)c1	0	0	0	0	0	0
CCCCCCCC/C=C\CCCCCCCC(=O)NCCO	0	0	?	?	0	0
COc1ccc(NC(=O)C2CCN(S(=O)(=O)c3cccc(-c4noc(C)n4)c3)CC2)cc1OC	-	?	?	21µM	-	0
N#Cc1nc(-c2ccc(OCc3ccccc3)cc2)oc1NCCCn1ccnc1	0	0	?	21µM	0	0
Nc1ncnn1Cc1ccccc1	0	0	0	0	0	0
COc1ccccc1Oc1ccnc2cc(Cl)ccc12	0	0	?	?	0	0
C=CCN(c1ccccc1)S(=O)(=O)c1cccc(C(=O)N(CC)CC(=O)Nc2c(F)cccc2F)c1	0	0	23µM	15µM	0	0
Cc1ccc(S(=O)(=O)CCCS(=O)(=O)c2ccc(C)cc2)cc1	0	0	0	0	0	0
COc1ccc(-c2noc(=O)n2Cc2ccccc2Cl)cc1	0	0	0	0	0	0
COc1cccc(CNC(=O)c2sc3ncccc3c2-n2c(C)ccc2C)c1OC	-	?	10.3µM	13µM	-	0
CC(=O)OCC1OC(n2cnc3c(Cl)nc(Cl)nc32)C(OC(C)=O)C1OC(C)=O (stereo not drawn)	-	-	?	21µM	-	-
CCc1ccc2c(CN3CCN(S(=O)(=O)c4ccccc4F)CC3)cc(=O)oc2c1	0	0	0	23µM	0	0
CCc1ccc(NS(=O)(=O)c2cc3c(cc2C)n(C)c(=O)c(=O)n3C)cc1	0	0	15µM	13µM	0	0
SMILES	HT1080-NT tox	TGFb inhibitor	DT40 TDP1 CPT	DT40 TDP1 no CPT	HT1080 IDH1KD tx	HepG2 viability
O=C(Cc1cccs1)N(Cc1ccco1)C1(C(=O)NC2CCCC2)CCCCC1	0	0	?	?	0	0
COc1ccc(OC)c2c1sc(=NC(=O)C(C)(C)C)n2C	0	0	21µM	?	0	0
CCC1CCCCN1C(=O)CSc1n[nH]c(-c2ccccc2Cl)n1 (stereo not drawn)	-	0	?	?	-	0
COCCCN(C(=O)c1ccccc1F)c1nc(-c2ccc(OC)cc2)cs1	0	0	?	?	0	0
COc1cccc(CN(C)C(=O)Cc2c[nH]c3ccccc23)c1OC	0	0	?	16µM	0	0
CC1(C)CC(=O)C(=Cc2cn(-c3ccccc3)nc2-c2ccc(Cl)cc2)C(=O)C1	0	0	9.2µM	21µM	?	0
O=C(N/N=C/c1cc([N+](=O)[O-])ccc1O)Nc1ccccc1	?	0	?	?	16.4µM	0
COc1cc(C)ccc1OCCSc1nc2ccc(NC(=O)c3ccco3)cc2s1	-	0	23.1µM	10.3µM	-	0
Cc1ccc2c(CN3CCN(S(=O)(=O)c4ccccc4C(F)(F)F)CC3)cc(=O)oc2c1C	0	0	?	23µM	0	0
CCOCCCNC(=O)CCc1nnc2n(CCC(C)C)c(=O)c3ccccc3n12	0	0	0	?	0	0
CCN(CC)CCNC(=O)c1sc2ncccc2c1-n1cccc1	-	0	0	0	-	0
Cc1ccc(CSc2nc3ccncc3n2Cc2nc(-c3ccccc3C)oc2C)cc1	-	?	?	?	-	0
CC1C(=O)N(Cc2cn(CC3CCCCC3)nn2)CCS(=O)(=O)N1Cc1ccc(-c2ccncc2)cc1 (stereo not drawn)	0	0	0	0	0	0
O=C(c1ccccc1)c1ccccc1C(=O)c1ccccc1	0	0	?	18µM	0	0
COc1ccc(C2CC(c3ccc(OC)c(OC)c3)=NN2S(C)(=O)=O)cc1 (stereo not drawn)	0	0	18µM	?	0	0
CCCNC(=O)c1cc(C2CCCCN2S(=O)(=O)c2ccc(OC)cc2)on1 (stereo not drawn)	0	0	0	?	0	0
C=CC[n+]1c(-c2ccc(OC)cc2)csc1NNC(=O)Nc1ccccc1	?	?	7.3µM	5.2µM	?	0
Cc1ccc(C(=O)c2oc3ccccc3c2NC(=O)c2cc(-c3ccccc3O)n[nH]2)cc1	16.4µM	0	25.9µM	10.3µM	?	0
O=C(COc1ccccc1C(=O)Nc1ccccc1)Nc1ccccc1-c1ccccc1	-	?	13µM	?	-	0

Compound activity from PubChem BioAssay.
